Results on 40 sequences are retold here after the supplement of paper PMC6555819.

This assay deals with VDR homodimer (NR concentration 270 nM). Kind of assay: PBM binding z-score (relative to random genomic background probes); higher = stronger binding; sequences stand for … in GC…GCGATTGACAGCGTAGAATGAAGG
In a few lines:
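Binding z-scores were set against random background probes. The data came from custom Agilent 4×180K protein-binding microarrays carrying double-stranded probes with 34-nt variable regions, incubated 1 h with ligand-free nuclear receptor dimers. Partner-specific antibodies detected binding, and scanned fluorescence was regression-normalized.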
With CCTGCTAGGGCAATGGTCAGCTAAAGCAGCTCGC, the PBM binding z-score was -0.814.

In the case of ATCGAAAGGTCGTGAGGTGAGTCTACAGAAAGGC, the PBM binding z-score was found to be 1.09.

Take CCTAGCACGCCAGGGTCACTCAAGCATTTCGCTT: the PBM binding z-score is 0.973.

As for TCATATAAGTAAAAGGTGAAAGTCGGTGTGGTAA, the PBM binding z-score was found to be 0.109.

In turn, AGTCAAAGTTCATCTAGGCAACGTAAGATATGCT came in with a PBM binding z-score of 4.64.

Turning to ACTATTAGTTGACTTAGGGCAACCCATACGACGC, the PBM binding z-score was 0.642.

For the sequence CCTCGGTGGACAACAGGAGGTCAGAGCTGCCAGA, the PBM binding z-score worked out at 0.396.

As for CGAACTAGGTCAGGGACAGTGAATCTCCGCACGC, the PBM binding z-score was -0.0543.

In turn, TCGAGTAGGTTAGACGGGGCATTCAGCCAACATA registered a PBM binding z-score of -0.0872.

In the case of CCTTACGGGTCACCGACAGGTTATAGCATTTGGA, the PBM binding z-score worked out at 1.09.

GCTGCTAGGTCAACTGATGTTCAGCTAAAGCTCG: the PBM binding z-score came to 0.0528.

Sequence TCTTATAGGTAAAAGGTGAAAGTCGGTGTGGTAA showed a PBM binding z-score of 0.326.

The sequence ACTAGCAGGCCAAGTCTGGGTCACTCAAACAAAG yielded a PBM binding z-score of 0.0682.

ATCTCTAGGAAAAGATAGTTCAGTGAATGCAAAT returned a PBM binding z-score of 0.566.

With ACTAGCAGGCCAAGTTTGGGTCACTCAGACAAAG, the PBM binding z-score is 0.117.

Take AACTCTAGGTAAAGATAGTTCAGTGAATGCAAAT: the PBM binding z-score came out at 0.243.

Regarding GCTAGCAGGCCATTTGGTTCACTCAATGACGGGC, the PBM binding z-score turned out to be 1.2.

Turning to ATCGAAAGGCCGACGAGGTGAGTATACACCGTTT, the PBM binding z-score was -0.425.

In turn, TCTGTTAGTTGAAGGGCAACCGACGAGTCCGTTT returned a PBM binding z-score of 1.67.

On to CCTACTGGGCCACGAAACGTCATTGATTCAGTGA, for which the PBM binding z-score was -1.01.

In turn, TCGAGTAGGTTAGGGGCATGCAGAATGGCGTCGA showed a PBM binding z-score of 0.0612.

CCTACTGGGCCAAAGCTCATTGATTCCAATGCTC had a PBM binding z-score of -0.874.

In turn, TCTTGTAGAGCAACAGGAGGTTAAGAAAGATCGA yielded a PBM binding z-score of -0.241.

In turn, TCTTGTAGATCAAGCAGGTTAAGGAAGCCTGAGT had a PBM binding z-score of 0.166.

As to CCTAGCAGGCCAATCTGGGTCACTAAAGGCTTGA, the PBM binding z-score is 0.000244.

As to CCTTACGGGTCACTCCAGATTATAGCATCGGAGT, the PBM binding z-score turned out to be 1.39.

CGTCCAAGGTCAAGGTCAGTTAAAGAGACTCGAA had a PBM binding z-score of 3.29.

In turn, CCTGCTGGGCCAAGGTCATTGATCAGTCAAAGCA gave a PBM binding z-score of 2.48.

In turn, TCGAGTAGGTTACCAATGGGGCAGTCAGCTTTCT returned a PBM binding z-score of -1.05.

With AGTCTAAGTTCACTAGGTAACGTAAGATTCAGCT, the PBM binding z-score was determined as 4.71.

As to CAAACTAGGTGACGAAAGGTCAAAGTCGAATGAC, the PBM binding z-score worked out at 2.22.

As for CCTTGTTGGTCAGGAGGTCACACACCGGATATGA, the PBM binding z-score came to 2.17.

On to ATCTCTAGGTAACAAGTCCAGTGAAAGAGAGGAC, for which the PBM binding z-score turned out to be 0.635.

As to GCTAGTTGGTCAGTAAAAGGTCACACATCGGTCG, the PBM binding z-score was determined as 1.47.

On to GGAACGAGGGCGTTCGAGTTGATAGCATGGCGAT, for which the PBM binding z-score amounted to 2.02.

In turn, CTACCAAGGTGAACAACGTCGTTGATTACTATTC came in with a PBM binding z-score of -0.472.

Take CGAACTAGGTCAGAACAGGACAGTGGAGGATGAT: the PBM binding z-score was found to be 0.198.

GCTGCTAGGTCTACTGATGGTCAGCTAAAGCTCG returned a PBM binding z-score of -0.893.

The sequence CAAACTAGGTCATGGTCAAAGTCGGTTTGTGCCA registered a PBM binding z-score of 1.15.

In turn, ATCGAAAGGCCGTGAGGTGAGTATACAGAAAGGC gave a PBM binding z-score of -0.0558.
